High-throughput results as filed in PubChem BioAssay.
Spn PMK inh: S. pneumoniae PMK inhibitors, primary screen, biochemical, mevalonate pathway, pilot trial included; inhibition, % at 10 µM; purified PMK, PK/LDH-coupled NADH absorbance 340 nm; phosphomevalonate kinase (Streptococcus pneumoniae D39); 65,000 tested, 0.49% active;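 active means top-ranked compounds by inhibition in the single 10 µM screen, taking a fixed number of the strongest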;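 further: 0% = full reaction with DMSO carrier and 100% = background rate without enzyme reaction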
Spn DPM-DC inh: S. pneumoniae DPM-DC inhibitors, primary screen, biochemical, PK/LDH-coupled NADH fluorescence. purified DPM-DC. calls only at 10 µM. 65,000 tested, 0.49% active. AID 556, 2006;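 active means the 320 compounds with the highest percent inhibition in the single-dose primary screen, excluding strongly autofluorescent ones, cut at about 32% in these data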;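 further: kinetic rate of NADH fluorescence loss reporting ADP formed by the decarboxylase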
Autofluor 339: intrinsic fluorescence of library compounds, ex339/em460 – biochemical, MLSMR library, data from DPM-DC assay, artefact control, profiling panel | fluorescence fold increase at 10 µM | AID 709, 2007 | compound autofluorescence, ex339/em460 nm, NADH buffer; active compounds read high; 1 = no-compound wells, NADH background | 65,000 tested, 5.5% active;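 active means at 10 µM, mean starting fluorescence two-fold or more over control wells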;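 further: signal is the first read of a kinetic run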
A340 absorber: compound light absorbance at 340 nm, profiling panel, artefact control, biochemical, MLSMR library, data from PS, PMK, MK assays. compound absorbance at 340 nm, fold over control. fold change at 10 µM. 65,000 tested, under 10 active;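 active means at 10 µM dose, initial 340 nm absorbance at least 2 fold that of control wells; inactive means change under 2 fold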;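 further: initial absorbance extrapolated from kinetic A340 decline of NADH oxidation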
MK inhibit: S. pneumoniae MK inhibitors, primary screen, biochemical, PK/LDH-coupled NADH absorbance. purified MK, PK/LDH-coupled NADH absorbance 340 nm. AID 555, 2006. inhibition, % at 10 µM. 65,000 tested, 0.48% active. mevalonate kinase [Streptococcus pneumoniae D39];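 active means ranked among the strongest by inhibition in the single 10 µM screen, a fixed top-ranked set picked for dose follow-up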
NADH coupling: inhibitors of PK/LDH coupling enzymes, profiling panel, artefact control, biochemical, MLSMR library; coupled PK/LDH NADH assays, four targets; IC50, µM (doses to about 10 µM), inactives show at the top dose inhibition; 65,000 tested, 0.02% active; AID 774, 2007;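 active means single-dose screening hits from any of four coupled enzyme assays that gave an IC50 when retested across doses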;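 further: the DPM-DC format reads NADH fluorescence rather than 340 nm absorbance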
Starred values were filed as active, the others as inactive; i = inactive; . = no result given; + = active, no number; [ ] = dose if it differs, or a comment. Most compounds without a hit are left out; they make up all but 6.5% or so of the library.

SMILES	Spn PMK inh	Spn DPM-DC inh	Autofluor 339	A340 absorber	MK inhibit	NADH coupling
c1ccc(-c2oc3ncnc(NCCCN4CCOCC4)c3c2-c2ccccc2)cc1	13	.	3.8*	1.1	10	12%
COC(=O)C1=C(N)Oc2cc(N(C)C)ccc2C1c1ccccc1OC (stereo not drawn)	0	i	1.2	1	1	0%
CCCn1cnc2c(cnn2-c2ccc(F)cc2)c1=O	27*	i	1	0.97	6	4%
Cc1cc(=O)oc2c(CN3CCC(C)CC3)c(O)c(Cl)cc12	7	.	2.3*	1.1	0	4%
O=C(NC1CC1)c1ccc(S(=O)(=O)NC2CCCCCC2)cc1	5	i	1.1	1	0	2%
O=C(CN1CCC2(CC1)OCCO2)c1ccc2cc[nH]c2c1	13	i	3.2*	1.1	0	10%
CCC(=O)N(CCc1ccccc1C)Cc1cc2cc3c(cc2[nH]c1=O)OCO3	13	.	3.8*	1.1	9	11%
COc1ccc2[nH]c(=O)c(CN(C)C(=O)COc3ccccc3)cc2c1	18	.	3.4*	1	11	15%
O=c1[nH]c2c(cc1CNCCN1CCOCC1)c(-c1cccc(F)c1)nn2-c1ccccc1	12	i	3.5*	1.1	22	20%
O=c1c2c(nc3c(-c4cccc5ccccc45)c[nH]n13)CCC2	2	.	3.6*	1.1	13	8%
N#Cc1c(N)sc(=S)c2c1CCN(Cc1ccccc1)C2	29*	.	4.3*	1.1	0	15%
COc1cc(OC)c(OC)cc1/C=N/n1c(C)nnc1C	10	.	2.2*	1.1	9	10%
CC(C)OC(=O)CCC1(C(=O)O)CCC(=O)NC1 (stereo not drawn)	25*	i	1	0.99	11	12%
CCOc1cc(CN2CCN(C(=O)c3ccco3)CC2)ccc1OC	0	i	1	1.1	51*	7%
COc1cc(-c2nnc(-c3ccc(S(=O)(=O)c4ccccc4)cc3)o2)cc(OC)c1OC	13	.	3.7*	1	8	11%
Cc1c(-c2ccccc2)c(P(=O)(N2CCOCC2)N2CCOCC2)c2ccccn12	12	.	5*	1	0	6%
Cc1ccc(-c2csc3nnc(SCC(=O)N4CCN(Cc5ccccc5)CC4)n23)cc1	17	i	1	0.99	8	8%
COc1ccc(-c2ccc(-c3nnc(-c4ccncc4)o3)cc2)cc1	15	+	2.4*	1	12	9%
Cn1c(=O)c2c(ncn2Cc2ccc(Cl)c(Cl)c2)n(C)c1=O	13	i	1.1	1.1	13	9%
Cc1cc(NCCCCO)n2c(nc3ccccc32)c1C#N	13	.	3.6*	1.1	6	10%
Cc1ccc(-c2nc3cc(C)ccc3o2)cc1	0	i	0.87	1.1	1	4%
Cc1c(C(=O)OC(C)CCN(C)C)oc2ccccc12 (stereo not drawn)	7	i	1.1	1	4	10%
CCOC(=O)Nc1nnc(-c2cccc(OC)c2)s1	0	.	3.8*	1	5	3%
COc1ccc2c(C(=O)CN3CC(C)OC(C)C3)c[nH]c2c1 (stereo not drawn)	12	i	1.1	1	6	7%
CC1(C)CC(=O)c2cc(OCC(=O)N3CCN(c4ccccc4F)CC3)ccc2O1	26*	+[may fluoresce]	2.6*	0.99	4	6%
SMILES	Spn PMK inh	Spn DPM-DC inh	Autofluor 339	A340 absorber	MK inhibit	NADH coupling
COc1cc(NC(=O)c2cc(-c3ccco3)on2)c(OC)cc1Cl	5	.	4.6*	1.1	5	5%
Cc1cc(-c2c(C)n([O-])c(C)c(C)[n+]2=O)ccc1F	8	i	1.1	0.98	14	7%
c1ccc2c(c1)[nH]c1c(N3CCCC3)ncnc12	13	i	1.4	1.1	13	10%
C=CCNc1oc(-c2ccc(OC)cc2)nc1C#N	3	.	3.7*	1	3	3%
COc1ccccc1C(c1nnnn1C(C)(C)C)N1CCN(C(=O)c2ccco2)CC1 (stereo not drawn)	13	i	1.1	1	10	8%
O=C(c1cccnc1)N1CCc2ccccc2C1	34*	i	1.1	1	9	16%
CC(C)CC(=O)Nc1ccc2oc(-c3ccncc3)nc2c1	16	.	3.7*	1	6	11%
Cc1ccc2nc3ccc(N4CCCC4)nn3c(=O)c2c1	16	i	1.6	1.1	0	5%
CN(C)c1oc(-c2ccccc2F)nc1C#N	2	.	2.4*	1.1	4	2%
CCOC(=O)c1c(NC(=O)c2cccs2)sc(C(=O)N2CCOCC2)c1C	19	i	1.4	1.1	0	10%
COc1ccc2nc(NCCCNC(=O)c3cc(OC)c(OC)c(OC)c3)c(C#N)cc2c1	17	.	3.1*	1	0	9%
N#Cc1nc(COc2cccc(Cl)c2)oc1N1CCCC1	0	i	1.1	1	4	1%
COc1ccccc1Oc1coc2cc(O)ccc2c1=O	17	.	4.8*	1.1	0	9%
CCOc1ccc2nc(N3CCOCC3)nc(C)c2c1	4	.	3.8*	1.1	5	5%
COC(=O)c1c(N)n(-c2ccc(NC(C)=O)cc2)c2nc3ccccc3nc12	9	.	3.8*	1.1	6	8%
O=C(OCC(=O)N1CCCCC1)c1c[nH]c(=O)[nH]c1=O	19	i	1.1	1	0	6%
Cc1cccc(N(C)C(=O)c2cc3cc4ccc(C)cc4nc3o2)c1	9	i	1.4	1.1	4	3%
COC(=O)c1[nH]c2ccc(C)cc2c1NC(=O)CN1CCCC(C)(C)C1	9	i	1.8	1	11	5%
Cc1nnc(SCC(=O)N2CC(=O)Nc3ccccc32)n1-c1ccccc1	35*	i	1	0.95	11	6%
O=C(CSc1nnc(Cc2cc(=O)[nH]c(=O)[nH]2)n1-c1ccc(F)cc1)NC1CCCC1	10	i	1.1	1	7	7%
COc1cccc(C(=O)Nc2ccc3nc(N4CCN(c5ncccn5)CC4)cc(C)c3c2)c1OC	0	i	1.4	1	10	5%
COc1cccc(N2CCN(c3ncnc4c3[nH]c3ccccc34)CC2C)c1 (stereo not drawn)	0	i	1.4	1.1	3	7%
Cn1c(=N)c(S(=O)(=O)c2ccc(Cl)cc2)cc2c(=O)n3ccccc3nc21	11	i	1.8	0.98	7	6%
Clc1cccc(-c2nnc3sc(-c4ccc5c(c4)OCO5)nn23)c1	3	i	1.2	1.1	0	1%
C=CCNc1ncnc2c1[nH]c1ccc(C)cc12	2	.	4*	1	8	5%
COc1cccc(CNc2nc3nc(C)cc(C)n3n2)c1	11	i	2.6*	1	6	7%
